# Test results as given in PubChem BioAssay (Tox21).
# Unmarked numbers belong to inactive results. Results filed as inconclusive are left out. Entries that show only a call come without a potency. Calls of active or inactive are those of the source. Unless noted, calls come from the whole dose curve; as a rule, active = well fitted curve in the direction sought with a large enough effect in the repeat runs; inconclusive = weak or mixed curves; inactive = no such curve, though single readings can be large; an effect the other way counts as inactive or inconclusive.
# Legend:
# [1] = qHTS assay for small molecules that induce genotoxicity in human embryonic kidney cells expressing luciferase-tagged ATAD5 (AID 651632); note: nearly all actives have a fitted effect of over 15% in size
# Outline: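 Reporter cells (HEK293T) express luciferase-tagged ATAD5, a protein that accumulates after DNA damage. Treat 16 hr at 37C/5% CO2, add Amplite, wait 30 min at RT, and read luminescence.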
# [2] = qHTS assay for small molecule agonists of the p53 signaling pathway - cell viability (AID 651633; calls by dose curve;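 note: p53RE-bla HCT reporter cells with a stable beta-lactamase p53 reporter; series mostly up to about 83 µM; nearly all actives have a fitted effect of over 30% in size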)
# Outline: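 p53RE-bla cells were treated with compound for 16 hours at 37 C. Cytotoxicity was then measured as CellTiter-Glo luminescence after 30 min at room temperature.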
# [3] = qHTS assay for small molecules that induce genotoxicity in human embryonic kidney cells expressing luciferase-tagged ATAD5 - cell viability (AID 651634; calls by dose curve; note: nearly all actives have a fitted effect of over 25% in size)
# Outline: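 Seeding of 2,000 HEK293T ATAD5-luciferase cells per well preceded pin-tool compound transfer. Plates sat 15.5 hr at 37C under 5% CO2, then fluorescence was read after 30 min with CellTiter-Fluor.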
# [4] = qHTS assay for small molecule disruptors of the mitochondrial membrane potential - cell viability (AID 720634; calls by dose curve;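 note: human HepG2 liver cancer cells; series mostly up to about 83 µM; nearly all actives have a fitted effect of over 20% in size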)
# Outline: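 Measuring cytotoxicity alongside mitochondrial potential, the screen quantified ATP by luminescence in HepG2 cells after 1 hr compound incubation and a 30 min room-temperature CellTiter-Glo step.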
# [5] = qHTS assay to test for compound auto fluorescence at 590 nm (red) in HepG2 cells (AID 720674)
# Outline: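 Seeding: 2,000 HepG2 cells/well, MEM/10% FBS, overnight 37 C. Dosing: compound vs DMSO. Incubation: 1 hr, 37 C, 5% CO2. Read: fluorescence 540 ex/590 em, Rose Bengal sodium as red reference.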
# [6] = qHTS assay to test for compound auto fluorescence at 590 nm (red) in HEK293 cells (AID 720679)
# Outline: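 Plates of HEK293 cells (10% dialyzed FBS) are treated with 23 nL compound or DMSO vehicle after a 4-5 hr attachment period, incubated overnight at 37C, and read for red fluorescence at 540/590nm.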
# [7] = qHTS assay to test for compound auto fluorescence at 535 nm (green) in HEK293 cells (AID 720680)
# [8] = qHTS assay to test for compound auto fluorescence at 460 nm (blue) in HEK293 cell free culture (AID 720681)
# Outline: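 Compounds were added to cell-free DMEM with 10% FBS and fluorescence read directly. The blue channel used 405 nm excitation and 460 nm emission, with triamterene as the reference fluorophore.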
# [9] = qHTS assay to test for compound auto fluorescence at 535 nm (green) in HEK293 cell free culture (AID 720682)
# Outline: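 Measurement is a direct plate read of green fluorescence (485 nm in, 535 nm out) after compound addition to serum-supplemented DMEM lacking cells, with fluorescein used to express intensities.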
# [10] = qHTS assay to test for compound auto fluorescence at 590 nm (red) in HEK293 cell free culture (AID 720683)
# Outline: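 Cell-free wells of DMEM with 10% FBS received compound, and intrinsic fluorescence was read at excitation/emission 540/590 nm. Values expressed as equivalence to Rose Bengal sodium.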
# [11] = qHTS assay to test for compound auto fluorescence at 590 nm (red) in HepG2 cell free culture (AID 720684)
# Outline: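 Compound was pinned into wells holding MEM with 10% FBS and no cells, and red fluorescence was read at Ex/Em 540/590 nm. Signal is expressed as auto fluorescence equivalency relative to Rose Bengal sodium.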
# [12] = qHTS assay to test for compound auto fluorescence at 460 nm (blue) in HepG2 cell free culture (AID 720685)
# Outline: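 Compound (23 nL) or DMSO pinned into cell-free MEM with 10% FBS; blue fluorescence read at 405/460 nm excitation/emission, expressed as auto-fluorescence equivalency to triamterene.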
# [13] = qHTS assay to test for compound auto fluorescence at 535 nm (green) in HepG2 cell free culture (AID 720686)
# [14] = qHTS assay to test for compound auto fluorescence at 460 nm (blue) in HepG2 cells (AID 720687)
# Outline: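 HepG2 cells in MEM with 10% FBS, attached overnight at 37 C, were exposed to compound or DMSO for 1 hr at 37 C, 5% CO2. Blue fluorescence was read at 405/460 nm, with triamterene as reference fluorophore.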
# [15] = qHTS assay to test for compound auto fluorescence at 535 nm (green) in HepG2 cells (AID 720675)
# [16] = molecular target: Glucocorticoid receptor (Homo sapiens) (UniProt P04150); assay: qHTS assay to identify small molecule agonists of the glucocorticoid receptor (GR) signaling pathway (AID 720691; active = well fitted activation curve with a large enough effect in the signal ratio in the repeat runs, not every such curve was filed as active; the % refers to the signal ratio)
# Outline: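 Reporter read-out: fluorescence intensity following 2 h room-temperature LiveBLAzer B/G FRET substrate loading. Prior step: GR-bla HeLa cells held 4 h, then treated 18 h at 37 C.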
# [17] = qHTS assay to test for compound auto fluorescence at 460 nm (blue) in HEK293 cells (AID 720678)
# Outline: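 After cell attachment (4-5 hr, 37C), compounds were pinned onto HEK293 monolayers in 10% dialyzed FBS medium. The blue channel (405/460 nm) was read following overnight culture. Equivalency was calculated against triamterene.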
# [18] = qHTS assay for small molecule disruptors of the mitochondrial membrane potential (AID 720635); note: potency is the fitted concentration of half-maximal effect
# Outline: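 HepG2 cells exposed to compound 1 hr at 37C, then Mito-MPS dye 30 min. Ratio read of aggregate (540/590 nm) versus monomer (490/535 nm) fluorescence.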
# [19] = molecular target: Glucocorticoid receptor (Homo sapiens) (UniProt P04150); assay: qHTS assay to identify small molecule antagonists of the glucocorticoid receptor (GR) signaling pathway (AID 720692; active = well fitted inhibition curve with a large enough effect in the signal ratio in the repeat runs, not every such curve was filed as active; the % refers to the signal ratio)
# Outline: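 Dexamethasone (5 nM final) stimulated a stably integrated GRE-beta-lactamase reporter in HeLa cells during 18 h co-incubation with compounds; signal was quantified as fluorescence intensity of B/G FRET substrate after 2 h.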
# Glucocorticoid receptor (Homo sapiens), sequence (P04150 whole entry, looked up): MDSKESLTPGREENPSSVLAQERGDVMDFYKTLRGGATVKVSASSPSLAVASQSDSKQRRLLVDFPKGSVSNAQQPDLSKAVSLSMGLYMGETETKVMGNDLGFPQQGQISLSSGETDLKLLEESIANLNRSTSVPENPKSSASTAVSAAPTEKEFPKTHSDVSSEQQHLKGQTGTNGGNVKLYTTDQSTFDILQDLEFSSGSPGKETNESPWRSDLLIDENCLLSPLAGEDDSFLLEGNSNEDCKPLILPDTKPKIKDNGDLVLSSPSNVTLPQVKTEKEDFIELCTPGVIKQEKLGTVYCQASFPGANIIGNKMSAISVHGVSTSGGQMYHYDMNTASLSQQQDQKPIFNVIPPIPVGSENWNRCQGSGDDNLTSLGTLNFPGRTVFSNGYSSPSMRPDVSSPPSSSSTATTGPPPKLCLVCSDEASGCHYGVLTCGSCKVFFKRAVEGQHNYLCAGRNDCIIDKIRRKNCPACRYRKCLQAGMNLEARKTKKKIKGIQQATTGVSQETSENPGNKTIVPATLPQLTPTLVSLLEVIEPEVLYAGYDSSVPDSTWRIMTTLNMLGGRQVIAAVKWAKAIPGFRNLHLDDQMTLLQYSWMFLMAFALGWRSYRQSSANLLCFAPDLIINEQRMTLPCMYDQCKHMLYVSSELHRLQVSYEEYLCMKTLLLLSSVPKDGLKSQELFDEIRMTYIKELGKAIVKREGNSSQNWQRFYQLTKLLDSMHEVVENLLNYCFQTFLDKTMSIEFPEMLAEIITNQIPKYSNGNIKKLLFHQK
structure (smiles),measurement,setting,value
CC(=O)OCC(=O)[C@@]1(O)[C@H](C)C[C@H]2[C@@H]3CCC4=CC(=O)C=C[C@]4(C)[C@@]3(F)[C@@H](O)C[C@@]21C,Potency,[1],inactive
same,Potency,[2],inactive
same,Potency,[3],inactive
same,outcome,[4],inactive
same,outcome,[5],inactive
same,outcome,[6],inactive
same,outcome,[7],inactive
same,outcome,[8],inactive
same,outcome,[9],inactive
same,outcome,[10],inactive
same,outcome,[11],inactive
same,outcome,[12],inactive
same,outcome,[13],inactive
same,outcome,[14],inactive
CO[C@@]1(NC(=O)C(C(=O)O)c2ccc(O)cc2)C(=O)N2C(C(=O)O)=C(CSc3nnnn3C)CO[C@@H]21 (stereo not given in full),Potency,[1],inactive
same,Potency,[2],inactive
same,outcome,[4],inactive
same,"fluorescence, relative to Rose Bengal",[5],0.111% [at 18.6 µM]
same,"fluorescence, % of fluorescein control",[15],-0.0745% [at 18.6 µM]
same,"fluorescence, % of fluorescent control",[6],0.0051% [at 18.6 µM]
same,"fluorescence, % of fluorescent control",[8],0.413% [at 18.6 µM]
same,activity change,[9],0.0756% [at 18.6 µM]
same,"fluorescence, % of fluorescent control",[10],0.0003% [at 18.6 µM]
same,"fluorescence, % of Rose Bengal",[11],-0.105% [at 18.6 µM]
same,"fluorescence, % of fluorescent control",[12],0.334% [at 18.6 µM]
same,"fluorescence, % of fluorescein control",[13],0.0104% [at 18.6 µM]
same,"fluorescence, % of fluorescent control",[14],0.208% [at 18.6 µM]
same,Potency,[16],inactive
Nc1ccn([C@@H]2O[C@H](CO)[C@@H](O)[C@@H]2O)c(=O)n1,Potency,[1],inactive
same,Potency,[2],inactive
same,Potency,[3],inactive
same,outcome,[5],inactive
same,outcome,[17],inactive
same,outcome,[6],inactive
same,outcome,[7],inactive
same,outcome,[8],inactive
same,outcome,[10],inactive
same,outcome,[11],inactive
same,outcome,[12],inactive
same,outcome,[13],inactive
same,outcome,[14],inactive
same,Potency,[16],inactive
C1CCC2=NCCCN2CC1,Potency,[2],inactive
same,Potency,[3],inactive
same,outcome,[4],inactive
same,Potency,[18],inactive
same,outcome,[5],inactive
same,outcome,[17],inactive
same,outcome,[6],inactive
same,outcome,[8],inactive
same,outcome,[9],inactive
same,outcome,[10],inactive
same,outcome,[11],inactive
same,outcome,[12],inactive
same,outcome,[13],inactive
same,outcome,[14],inactive
same,Potency,[16],inactive
same,Potency,[19],inactive
O=C1c2ccccc2C(=O)c2cc(O)ccc21,Potency,[2],inactive
same,Potency,[3],inactive
same,Potency,[18],1940 nM (active)
same,outcome,[5],inactive
same,outcome,[17],inactive
same,outcome,[6],inactive
same,outcome,[7],inactive
same,outcome,[8],inactive
same,outcome,[9],inactive
same,outcome,[10],inactive
same,outcome,[11],inactive
same,outcome,[12],inactive
same,outcome,[13],inactive
same,outcome,[14],inactive
CCCCc1nc(Cl)c(CO)n1Cc1ccc(-c2ccccc2-c2nn[nH]n2)cc1,Potency,[1],inactive
same,Potency,[2],inactive
same,Potency,[3],inactive
same,outcome,[4],inactive
same,outcome,[5],inactive
same,outcome,[15],inactive
same,outcome,[6],inactive
same,outcome,[7],inactive
same,outcome,[9],inactive
same,outcome,[10],inactive
same,outcome,[11],inactive
same,outcome,[12],inactive
same,outcome,[13],inactive
same,outcome,[14],inactive
same,Potency,[16],inactive
same,Potency,[19],inactive
CC[N+](C)(CC)CCOC(=O)C1c2ccccc2Oc2ccccc21,Potency,[2],inactive
same,Potency,[3],inactive
same,outcome,[4],inactive
same,Potency,[18],inactive
same,outcome,[5],inactive
same,outcome,[15],inactive
same,outcome,[17],inactive
same,outcome,[6],inactive
same,outcome,[7],inactive
same,outcome,[8],inactive
same,outcome,[10],inactive
same,outcome,[12],inactive
same,outcome,[13],inactive
same,outcome,[14],inactive
C1CCC2(CCCCO2)OC1,Potency,[1],inactive
same,Potency,[2],inactive
same,Potency,[3],inactive
same,outcome,[4],inactive
same,outcome,[5],inactive
same,outcome,[17],inactive
same,outcome,[6],inactive
same,outcome,[7],inactive
same,outcome,[8],inactive
same,outcome,[9],inactive
same,outcome,[10],inactive
same,outcome,[12],inactive
same,outcome,[13],inactive
same,outcome,[14],inactive
same,Potency,[16],inactive
same,Potency,[19],inactive
CCCCN(CCC(=O)OCC)C(C)=O,Potency,[1],inactive
same,Potency,[2],inactive
same,outcome,[4],inactive
same,outcome,[5],inactive
same,outcome,[15],inactive
same,outcome,[17],inactive
same,outcome,[6],inactive
same,outcome,[7],inactive
same,outcome,[8],inactive
same,outcome,[9],inactive
same,outcome,[10],inactive
same,outcome,[12],inactive
same,outcome,[13],inactive
same,outcome,[14],inactive
same,Potency,[16],inactive
same,Potency,[19],inactive
CCOc1ccc2nc(S(N)(=O)=O)sc2c1,Potency,[1],inactive
same,Potency,[2],inactive
same,outcome,[4],inactive
same,outcome,[5],inactive
same,outcome,[15],inactive
same,outcome,[6],inactive
same,outcome,[7],inactive
same,outcome,[9],inactive
same,outcome,[10],inactive
same,outcome,[11],inactive
same,outcome,[12],inactive
same,outcome,[13],inactive
same,outcome,[14],inactive
same,Potency,[19],inactive
CCO[Si](OCC)(OCC)c1ccccc1,Potency,[1],inactive
same,Potency,[2],inactive
same,outcome,[4],inactive
same,outcome,[5],inactive
same,outcome,[15],inactive
same,outcome,[6],inactive
same,outcome,[7],inactive
same,outcome,[10],inactive
same,outcome,[11],inactive
same,outcome,[12],inactive
same,outcome,[13],inactive
same,outcome,[14],inactive
same,Potency,[16],inactive
same,Potency,[19],inactive
CC(=O)c1ccccc1[N+](=O)[O-],Potency,[1],inactive
same,Potency,[2],inactive
same,outcome,[4],inactive
same,outcome,[5],inactive
same,outcome,[15],inactive
same,outcome,[17],inactive
same,outcome,[6],inactive
same,outcome,[8],inactive
same,outcome,[9],inactive
same,outcome,[10],inactive
same,outcome,[11],inactive
same,outcome,[12],inactive
same,outcome,[13],inactive
same,outcome,[14],inactive
CC(=O)NC(=O)c1ccccc1O,Potency,[1],inactive
same,Potency,[2],inactive
same,outcome,[4],inactive
same,outcome,[5],inactive
same,outcome,[15],inactive
same,outcome,[17],inactive
same,outcome,[6],inactive
same,outcome,[7],inactive
same,outcome,[8],inactive
same,outcome,[9],inactive
same,outcome,[10],inactive
same,outcome,[11],inactive
same,outcome,[12],inactive
same,outcome,[13],inactive
same,outcome,[14],inactive
same,Potency,[16],inactive
same,Potency,[19],inactive
COc1c(N2CCNC(C)C2)c(F)cc2c(=O)c(C(=O)O)cn(C3CC3)c12 (stereo not given),Potency,[1],inactive
same,Potency,[2],inactive
same,outcome,[4],inactive
same,Potency,[18],inactive
same,outcome,[5],inactive
same,outcome,[15],inactive
same,outcome,[17],inactive
same,outcome,[6],inactive
same,outcome,[7],inactive
same,outcome,[8],inactive
same,outcome,[9],inactive
same,outcome,[10],inactive
same,outcome,[11],inactive
same,outcome,[12],inactive
same,outcome,[13],inactive
same,outcome,[14],inactive
same,Potency,[16],inactive
same,Potency,[19],inactive
[Ca+2],Potency,[1],inactive
same,Potency,[3],inactive
same,outcome,[4],inactive
same,outcome,[5],inactive
same,outcome,[15],inactive
same,outcome,[6],inactive
same,outcome,[7],inactive
same,outcome,[8],inactive
same,outcome,[9],inactive
same,outcome,[10],inactive
same,outcome,[12],inactive
same,outcome,[13],inactive
same,outcome,[14],inactive
same,Potency,[16],inactive
